# BRCT inh red: qHTS Assay for Inhibitors of BRCT-Phosphoprotein Interaction (Red Fluorophore); 75,000 tested, 0.03% active; AID 892, 2007; Potency, µM (highest dose often 76.9 µM), for inactives: at the highest dose activity change, negative = inhibition, hits mostly inhibitors; BRCT-phosphopeptide binding, red fluorescence polarization; Breast cancer type 1 susceptibility protein (Homo sapiens), P38398; note: % is set by controls: 0 for no effect and ±100 for the full control effect
#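 Rhodamine-labelled pBACH1 10-mer (100 nM) bound to BRCT domain (100 nM) at pH 7.3; compounds incubated 12 min room temperature, polarization read. Free peptide defines full inhibition; unlabelled decapeptide titrated as control.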
# BRCT inh green: qHTS Assay for Inhibitors of BRCT-Phosphoprotein Interaction (Green Fluorophore); BRCA1 BRCT-phosphopeptide binding, green fluorescence polarization; Potency, µM (series often up to 76.9 µM), for inactives: at the highest dose activity change, negative = inhibition, actives largely listed as inhibitors; 75,000 tested, 0.05% active; Breast cancer type 1 susceptibility protein (Homo sapiens), P38398;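 note: potency is the fitted concentration of half-maximal effect; plate controls were peptide without protein for full effect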
#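 Compounds were incubated for 12 min at room temperature with a complex of 100 nM fluorescein-tagged pBACH1 decapeptide and 250 nM His-tagged BRCT protein. Buffer was phosphate pH 7.3 with EDTA, DTT and Tween 20. Disruption of binding lowers the polarization signal.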
# ALOX15 inhib: qHTS Assay for Inhibitors of 15-hLO (15-human lipoxygenase); Polyunsaturated fatty acid lipoxygenase ALOX15 (Homo sapiens), P16050; purified 15hLO-1, xylenol orange hydroperoxide absorbance; Potency, µM (top dose mostly 57.1 µM), for inactives: at the top dose activity change, negative = inhibition, usual class: inhibitors; 74,000 tested, 1.4% active; note: potency is the fitted concentration of half-maximal effect; % is set by controls: 0 for no effect and ±100 for the full control effect; nearly all actives have a fitted effect of over 55% in size
#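 Readout: Fe(III)-xylenol orange absorbance, 573-to-405 nm ratio as reaction progress. Enzyme 40 nM purified human 15hLO-1, substrate 50 uM arachidonic acid, 6 min RT after 15 min compound preincubation; Hepes pH 7.5 buffer with Triton X-100.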
# TsaE inh: qHTS Assay for Inhibitors of YjeE. purified YjeE enzyme, qHTS inhibition assay. 71,000 tested, 0.05% active. Potency, µM
#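 Purified YjeE (10 uM) with BODIPY Texas Red-labeled ADP probe (2 uM); compounds pin-transferred, 15 min at room temperature. Binding inhibition read as decreased fluorescence polarization; ADP titration as control.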
# Tau fil binding: qHTS Assay for Tau Filament Binding | Microtubule-associated protein tau (Homo sapiens), P10636 | recombinant tau filaments, thioflavin S fluorescence, 15 h; filaments grown with octadecylsulfate alongside compound | Potency, µM (doses to about 57.1 µM), for inactives: at the highest dose activity change, negative = inhibition | 71,000 tested, 2% active;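 note: potency is the fitted concentration of half-maximal effect; % is set by controls: 0 for no effect and ±100 for the full control effect; actives lower thioflavin S fluorescence by blocking filaments or displacing dye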
# Target sequence (P10636 whole entry, looked up): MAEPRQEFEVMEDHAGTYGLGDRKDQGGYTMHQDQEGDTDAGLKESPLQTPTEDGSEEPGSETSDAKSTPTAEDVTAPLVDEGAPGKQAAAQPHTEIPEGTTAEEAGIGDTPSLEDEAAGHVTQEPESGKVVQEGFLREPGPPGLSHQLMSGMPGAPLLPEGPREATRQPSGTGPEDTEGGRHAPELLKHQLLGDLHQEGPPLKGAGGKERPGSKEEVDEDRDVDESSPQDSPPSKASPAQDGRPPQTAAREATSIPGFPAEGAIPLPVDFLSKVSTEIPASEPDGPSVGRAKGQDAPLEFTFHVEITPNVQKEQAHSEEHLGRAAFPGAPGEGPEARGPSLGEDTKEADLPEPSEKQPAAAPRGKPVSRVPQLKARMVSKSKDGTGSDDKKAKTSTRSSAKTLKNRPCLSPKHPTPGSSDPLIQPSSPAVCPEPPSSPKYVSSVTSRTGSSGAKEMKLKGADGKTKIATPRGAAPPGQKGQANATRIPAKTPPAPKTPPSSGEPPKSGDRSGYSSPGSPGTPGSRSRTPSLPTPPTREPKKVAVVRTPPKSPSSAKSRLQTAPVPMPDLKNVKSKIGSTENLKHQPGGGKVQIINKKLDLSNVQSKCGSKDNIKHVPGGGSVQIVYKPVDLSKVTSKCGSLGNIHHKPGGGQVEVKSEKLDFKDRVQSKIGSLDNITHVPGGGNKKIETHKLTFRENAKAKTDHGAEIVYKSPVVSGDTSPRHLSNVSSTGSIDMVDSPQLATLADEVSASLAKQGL
#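 Tau 2 uM in ThS buffer dispensed; compound added; 60 uM ODS added (finals 1 uM tau, 30 uM ODS); 15 h 37 C; fluor ex450/em510.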
# Pol III holo inh: qHTS Assay for Inhibitors of DNA Polymerase III Holoenzyme System; reconstituted DNA polymerase III holoenzyme replication, biochemical; Potency, µM (titrated, usually from 57.1 µM), inactives show at the highest dose activity change, negative = inhibition; 71,000 tested, 0.25% active; AID 603, 2007; note: potency is the fitted concentration of half-maximal effect; % is set by controls: 0 for no effect and ±100 for the full control effect
#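 Reconstituted *E. coli* holoenzyme (0.35 nM Pol III, 1 nM beta, 154 nM SSB, 2 nM primase) was preincubated with compound for 15 min at RT. Synthesis on 1.4 nM ssM13Gori ran 35 min, then was stopped with PicoGreen/EDTA and read as dsDNA fluorescence.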
# An asterisk follows results filed as active; i = inactive; ? = inconclusive; . = not tested or not shown; ! = a repeat was not active; [ ] = dose if it differs, or a comment. Most compounds without a hit are left out; they make up all but 3.1% or so of the library. Calls come from the whole dose curve; as a rule, active = well fitted curve in the direction sought with a large enough effect; inconclusive = small, poorly fitted or top-dose-only effect, or another doubt; inactive = no such curve, though single readings can be large; an effect the other way counts as inactive or inconclusive.
SMILES,BRCT inh red,BRCT inh green,ALOX15 inhib,TsaE inh,Tau fil binding,Pol III holo inh
COC(=O)c1cc(Cc2ccc(N)c(C(=O)OC)c2)ccc1N,-0.8%,-1.8%,25.1µM*,i,?,-1.0%
CCOC(=O)c1c(NC(=O)CN2CCOCC2)sc2c1CCCC2=O,-0.4%,9.6%,-3.8%,i,0.5%,-9.1%
CC1(C)CCC[C@@]2(C)[C@@H]1CC[C@]1(C)OC(=O)C[C@@H]21,.,.,.,i,-15.3%,-2.4%
O=c1c(-c2cc(F)cc(F)c2)nc2cncnc2n1Cc1ccccc1,-2.0%,-0.8%,10.9%,i,31.6µM*,-8.3%
COc1cc(-n2nc(C)c3c2OC(N)=C(C#N)C3c2ccccc2)c(Cl)c(Br)c1O (stereo not drawn),-1.9%,2.4%,-14.0%,i,25.1µM*,-2.4%
O=C(Nc1ccc2ccccc2c1)c1cnccn1,0.3%,1.6%,-13.2%,i,25.1µM*,0.2%
CCOc1ccc2nc(NS(=O)(=O)c3ccc4c(c3)n(C)c(=O)n4C)sc2c1,0.6%,58.8%,?,i,i,-1.1%
CCc1cccc2nc3c(c([Si](C)(C)C)c12)Cn1c-3cccc1=O,-2.1%,1.9%,.,i,15.8µM*,-13.4%
COCCn1c(=N)c(C(=O)NCCc2ccc(OC)cc2)cc2c(=O)n3cccc(C)c3nc21,1.9%,-0.7%,-8.2%,i,2µM*,-13.4%
CC(=O)c1c(OC(=O)c2ccco2)c2ccccc2n1C,-0.3%,0.5%,25.1µM*,i,7.5%,-2.6%
COc1cccc(C=Nc2cc(C)on2)c1O,-0.4%,2.2%,15.6%,i,-14.0%,-1.2%
COc1ccccc1NS(=O)(=O)c1cc(C(=O)O)ccc1F,-0.3%,-1.6%,-2.0%,.,.,.
COc1ccc2c(c1OC)C(Cc1ccccc1)N1CCc3cc4c(cc3C1=C2)OCO4 (stereo not drawn),-3.8%,-5.4%,?,.,.,.
CC(=O)C(C(C)=O)c1c(Cl)c(O)c(O)c2c(C(=O)c3ccccc3)coc12,-2.2%,0.0%,2.51µM*,i,25.1µM*,-6.2%
CCc1ccc2[nH]c(=O)c(CN(Cc3ccccc3OC)Cc3nnnn3Cc3ccco3)cc2c1,0.7%,15.6%,?,i,72.6%,-11.2%
Cc1ccc(C(=O)C2CCN(CC(=O)Nc3ccc4c(c3)OCCO4)CC2)cc1,1.6%,2.0%,9.3%,i,-16.8%,0.1%
CCOC(=O)C1=C(N)n2c(s/c(=C/c3ccco3)c2=O)=C(C(=O)OC)C1c1ccco1 (stereo not drawn),1.3%,5.5%,-28.1%,i,3.16µM*,-4.8%
CC(=O)N1CCN(c2ccc(Nc3nc(C)nc4c3oc3ccccc34)cc2)CC1,1.1%,-4.0%,-11.1%,i,20µM*,0.9%
O=C1OC2(c3ccc(O)cc3Oc3cc(O)ccc32)c2c1c(-c1ccccc1)c(-c1ccccc1)c(-c1ccccc1)c2-c1ccccc1,9.3%[15.4 µM],34.5%[15.4 µM],1µM*,?,i[11.4 µM],7.0%[11.4 µM]
CC1=c2c(oc3cc(O)c(Nc4c(C)cc(O)cc4O)c(C)c23)=CC(=O)C1=Nc1c(C)cc(O)cc1O,?,-2.1%[15.4 µM],?,?,1.58µM*,-7.5%[11.4 µM]
COC(=O)c1c(C(=O)OC)c2n(c1C)Cc1ccccc1C2,-0.1%,-5.2%,7.94µM*,i,-26.0%,-12.0%
CC(C)[C@@H](OCc1ccccc1)[C@H](C)/C=N\O[C@@H](C)c1cn([C@@H]2COC[C@@H]2O)nn1,-1.5%[15.4 µM],-2.2%[15.4 µM],11.2%[11.4 µM],.,.,.
N[C@@H](Cc1c[nH]c2ccc(O)cc12)C(=O)O,1.1%,-1.0%,?,i,-10.5%,-0.1%
CCN(CC)CC[n+]1ccc2c(C)c3[nH]c4ccc(O)cc4c3c(C)c2c1,-3.7%[15.4 µM],-3.2%[15.4 µM],?,i,3.98µM*,1.26µM*
CCCC(C(=O)NCc1ccco1)N(C(=O)CNS(=O)(=O)c1ccc(Cl)cc1)C1CCCC1 (stereo not drawn),-0.9%,0.3%,25.1µM*,i,-5.8%,-11.7%
SMILES,BRCT inh red,BRCT inh green,ALOX15 inhib,TsaE inh,Tau fil binding,Pol III holo inh
O=C(CC1Nc2ccccc2NC1=O)NCc1cccnc1 (stereo not drawn),-0.3%,0.4%,15.8µM*,i,-8.2%,-6.9%
Cc1nn(-c2cc(N3CCCCC3)ccc2N)c(=O)c2ccccc12,0.9%,-1.5%,-16.4%,i,?,-2.1%
COc1ccccc1-c1cc(C(=O)N2CCN(c3ccccc3OC)CC2)no1,1.9%,-1.3%,-7.5%,i,-0.5%,-6.4%
CN[C@@H]1[C@H](O)[C@H](NC)[C@@H]2O[C@]3(O)C(=O)C[C@@H](C)O[C@H]3O[C@@H]2[C@H]1O,.,.,.,i,39.8µM*,-3.5%
O=C(NCCCN1CCOCC1)c1ccc(Cc2nc3ccccc3[nH]2)cc1,0.4%,-1.1%,-1.1%,.,.,.
CC(C)CN1CCC2(CC1)CCN(C(=O)c1csnn1)CC2,-0.7%,-3.5%,5.4%,i,-6.7%,-8.2%
CCCCn1c(SCC(=O)NC(=O)NCc2ccco2)nc2cc(S(N)(=O)=O)ccc21,-3.6%,-0.2%,10µM*,i,14.7%,-18.7%
O=C(O)c1ccccc1Cl,-0.6%,-3.1%,-9.2%,i,9.4%,4.7%
COc1ccccc1CN(Cc1cc2cc(C)ccc2[nH]c1=O)Cc1nnnn1Cc1ccco1,-2.3%,4.6%,7.94µM*,i,54.1%,-7.6%
O=Cc1ccc(Cl)cc1,-2.7%,5.0%,-14.1%,i,3.4%,-1.3%
CCOC(=O)c1cc2occc2n1CCCN1C(=O)c2ccccc2C1=O,-1.1%,0.6%,-19.1%,i,15.8µM*,5.4%
CC1=CC(C)(C)N2C(=O)C3(C(C#N)=C(N)Oc4cc(O)ccc43)c3cccc1c32 (stereo not drawn),-0.2%,-3.3%,-20.6%,i,3.98µM*,-5.1%
CN1CSC2=C(C#N)C(c3cccc(OCc4ccccc4)c3)CC(=O)N2C1 (stereo not drawn),0.9%,-2.2%,5.01µM*,i,-16.3%,-7.4%
O=C(Nc1ccc2nccnc2c1)c1cnccn1,-1.5%,-0.2%,3.2%,i,-1.0%,-4.8%
C[C@H]1[C@H](C)CC[C@]2(C(=O)O)CC[C@]3(C)C(=CC[C@@H]4[C@]5(C)C[C@H](O)[C@@H](O)[C@@](C)(CO)[C@@H]5[C@H](O)C[C@@]43C)[C@H]12,1.0%[15.4 µM],0.7%[15.4 µM],-11.1%[11.4 µM],i,6.9%[11.4 µM],-3.7%[11.4 µM]
NC(N)=NCCCC(=O)O,-0.6%[15.4 µM],-2.0%[15.4 µM],1.5%[11.4 µM],i,11.0%[11.4 µM],-9.1%[11.4 µM]
N#CCCN1CCN(C(=S)c2ccc(-c3ccc(Cl)cc3)o2)CC1,-2.8%,-1.1%,-21.1%,i,25.1µM*,-5.2%
O=C(O)[C@H]1CN[C@H](C(=O)O)C1,1.1%,-1.2%,?,i,39.8µM*,-6.0%
CN(C)C[C@H]1CCC[C@@H](CN(C)C)C1=O,1.3%[15.4 µM],1.3%[15.4 µM],8.2%[11.4 µM],i,2.6%[11.4 µM],-2.7%[11.4 µM]
